Reference: ChEMBL document CHEMBL1201862, “PubChem BioAssay data set” (2004)
Screen size: about 400,000 compounds; about 2,100 (0.53%) were called active. Roughly 14% stayed inconclusive and do not appear here. How the calls were made is not given here. For the sample, actives were picked, then their nearest neighbours and some compounds at random.

Each compound was assayed against Ataxin-2 (Homo sapiens) (UniProt Q99700) (assay: qHTS for Inhibitors of ATXN expression.).
Ataxin-2 (Homo sapiens), sequence (Q99700 whole entry): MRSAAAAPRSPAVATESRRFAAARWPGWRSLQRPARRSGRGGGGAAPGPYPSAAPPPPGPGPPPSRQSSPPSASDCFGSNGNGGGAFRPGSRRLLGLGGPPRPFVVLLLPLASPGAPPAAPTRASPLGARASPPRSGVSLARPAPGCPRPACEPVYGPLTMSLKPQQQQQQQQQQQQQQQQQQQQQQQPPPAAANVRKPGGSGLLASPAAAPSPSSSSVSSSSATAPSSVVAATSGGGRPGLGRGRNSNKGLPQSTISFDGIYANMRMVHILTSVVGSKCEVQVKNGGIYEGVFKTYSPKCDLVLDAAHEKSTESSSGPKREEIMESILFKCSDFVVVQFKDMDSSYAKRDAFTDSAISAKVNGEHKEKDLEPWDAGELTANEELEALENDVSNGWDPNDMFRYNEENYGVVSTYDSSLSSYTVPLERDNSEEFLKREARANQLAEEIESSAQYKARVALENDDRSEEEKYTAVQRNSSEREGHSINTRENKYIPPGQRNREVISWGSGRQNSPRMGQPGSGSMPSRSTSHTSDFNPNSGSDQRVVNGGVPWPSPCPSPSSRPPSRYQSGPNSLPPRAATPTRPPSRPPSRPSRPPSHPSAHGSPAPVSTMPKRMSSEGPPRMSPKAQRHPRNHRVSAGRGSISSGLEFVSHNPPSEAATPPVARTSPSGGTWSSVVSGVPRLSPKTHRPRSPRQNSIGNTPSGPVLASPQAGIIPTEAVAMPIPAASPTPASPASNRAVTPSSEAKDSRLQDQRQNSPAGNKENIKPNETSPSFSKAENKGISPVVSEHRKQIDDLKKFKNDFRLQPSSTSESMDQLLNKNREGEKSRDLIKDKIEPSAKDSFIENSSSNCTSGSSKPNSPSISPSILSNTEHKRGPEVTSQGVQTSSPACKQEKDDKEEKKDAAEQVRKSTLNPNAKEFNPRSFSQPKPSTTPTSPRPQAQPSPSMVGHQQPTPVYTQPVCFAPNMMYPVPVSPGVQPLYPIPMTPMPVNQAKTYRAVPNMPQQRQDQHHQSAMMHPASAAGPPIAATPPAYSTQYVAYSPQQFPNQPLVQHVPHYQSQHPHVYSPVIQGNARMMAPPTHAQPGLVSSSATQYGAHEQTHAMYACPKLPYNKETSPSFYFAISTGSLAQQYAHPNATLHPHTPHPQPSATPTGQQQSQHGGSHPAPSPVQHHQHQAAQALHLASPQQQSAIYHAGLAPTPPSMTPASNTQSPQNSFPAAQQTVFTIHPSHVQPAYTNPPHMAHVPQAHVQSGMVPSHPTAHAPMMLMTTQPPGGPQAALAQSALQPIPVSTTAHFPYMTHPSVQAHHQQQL
Type: functional
With `Cc1cccc(C(=O)NCCc2nc3ccccc3n2Cc2ccc(Cl)cc2)c1` the Potency was 28.2 µM (active). `CCOc1ccccc1N(CC)C(=O)Cn1ncc2c(=O)oc3ccccc3c21` was tested, and the Potency was “inactive”. For `CCN(C(=O)COC(=O)c1ccc(OC)c(S(=O)(=O)N(C)Cc2ccccc2)c1)C1CCS(=O)(=O)C1` (stereo not given), the Potency was “inactive”. For `Cc1ccc(CSc2nnc([C@@H]3CCCN3C(=O)OC(C)(C)C)o2)cc1`, the Potency was “inactive”. `Cc1cc(-c2ccc(Br)s2)nc(-n2cccc2)n1` was tested, and the Potency was “inactive”. For `COc1ccc(C2=CSC3=NCCN23)cc1Br`, the Potency was “inactive”. With `CN(C)c1nc(-c2cccs2)cc(C(F)(F)F)c1C#N` the Potency was “inactive”. In the case of `O=S(=O)(CCSc1nc2ccccc2o1)c1nc2ccccc2s1`, the Potency is reported as 15.8 µM (active). In the case of `CSCCC(NC(=O)C1CCCC1)c1nnc2ccccn12` (stereo not given), the Potency is reported as “inactive”. In the case of `C=CCn1c(C)c(C(C)=O)cc(NC(=O)c2ccccc2)c1=O`, the Potency is reported as “inactive”. `CN(C)c1nc(-c2ccccc2)c2cc(Cl)ccc2n1` was tested, and the Potency was “inactive”. In the case of `CCN(CC)c1ccc(C(=O)N/N=C/c2ccc(N3CCOCC3)cc2)cc1`, the Potency is reported as “inactive”. In the case of `CCOc1ccc(N2CC(C(=O)Nc3ccc(S(=O)(=O)NCC4CCCO4)cc3)CC2=O)cc1` (stereo not given), the Potency is reported as “inactive”. For `O=C1C2CC(O)CN2C(=S)N1Cc1ccccc1` (stereo not given), the Potency was “inactive”. With `Cc1ccc(-c2ccc(S(=O)(=O)N3CC(C)OC(C)C3)cc2)cc1` (stereo not given) the Potency was “inactive”. In the case of `NC(=O)N/N=C\c1cc(Br)ccc1O`, the Potency is reported as “inactive”. With `Cc1cc(O)c(C(=O)/C=C/c2ccccc2)c(=O)o1` the Potency was “inactive”. In the case of `Cc1ccc(-c2[nH]ncc2/C=N/n2c(COc3ccccc3C)nc3ccccc3c2=O)cc1`, the Potency is reported as 15.8 µM (active). In the case of `O=C(Nc1ccccc1)c1nsnc1C(=O)Nc1ccccc1`, the Potency is reported as “inactive”. For `CCOC(=O)[C@]12CCCC=C1N(Cc1ccc(Cl)cc1Cl)C(=O)[C@H](CC(=O)NCc1ccc(OC)c(OC)c1)C2`, the Potency was 39.8 µM (active). `CCN(CC)c1ccc(S(=O)(=O)N(CC)CC)cc1NC(=O)c1cccnc1` was tested, and the Potency was “inactive”. `N=c1c(S(=O)(=O)c2ccc(Cl)cc2)cc2c(=O)n3ccccc3nc2n1Cc1ccco1` was tested, and the Potency was “inactive”. For `COC(=O)C1=C(C)N(Cc2ccccc2)C(NCc2ccccc2)=N[C@H]1c1cccc(F)c1`, the Potency was 31.6 µM (active). `O=C1c2[nH]nc(-c3ccc(Br)cc3)c2C(c2cccc(O)c2)N1c1ccc(Cl)cc1` (stereo not given) was tested, and the Potency was 28.2 µM (active). `COc1ccc(-c2c(C)c3ccc(O)cc3oc2=O)cc1` was tested, and the Potency was “inactive”. For `O=c1c2ccccc2sn1-c1ccc(Cl)cc1Cl`, the Potency was 35.5 µM (active). In the case of `C=CCN1C(=O)c2cccc3c(N4CCCCC4)ccc(c23)C1=O`, the Potency is reported as “inactive”. For `Cc1ccc(OCC(=O)N2CC(C)OC(C)C2)c([N+](=O)[O-])n1` (stereo not given), the Potency was “inactive”. With `CCCCNC(=O)COC(=O)c1c2c(nc3ccccc13)/C(=C\c1cccs1)CC2` the Potency was “inactive”. `CC(O)CNC12CC3CC(CC(C3)C1)C2` (stereo not given) was tested, and the Potency was “inactive”. `Oc1c(Cl)cc(Cl)cc1C1=NNC(c2ccc(Cl)cc2)C1` (stereo not given) was tested, and the Potency was “inactive”. For `CC(C)NCC(O)Cn1c2c(c3ccccc31)CCc1c-2cnn1-c1ccccc1` (stereo not given), the Potency was 25.1 µM (active). With `Cc1ccc(SC2=C(Sc3ccc(C)cc3)C(=O)c3ccccc3C2=O)cc1` the Potency was “inactive”. With `CC(C)Cn1c([N+](=O)[O-])nc2c1c(=O)[nH]c(=O)n2C` the Potency was 29.9 µM (active). In the case of `COc1ccc(-n2nc(C(=O)NCC(=O)Nc3ccc(F)cc3)c3ccccc3c2=O)cc1`, the Potency is reported as “inactive”. In the case of `Oc1ccc(C23CC4CC(CC(C4)C2)C3)cc1O`, the Potency is reported as 39.8 µM (active). In the case of `Cc1ccc(C)c(N2CCN(C(=O)c3ccc(Cn4c(=S)[nH]c5ccc(N6CCOCC6)cc5c4=O)cc3)CC2)c1`, the Potency is reported as “inactive”. For `CCOc1cc(CNCCO)cc(Br)c1OCc1ccc(Cl)cc1Cl`, the Potency was 39.8 µM (active). For `COc1cc(/C=N\NS(=O)(=O)c2ccccc2)cc(OC)c1OC`, the Potency was “inactive”. With `COc1ccc(C2CC(c3cccs3)=NN2c2ccccc2)cc1` (stereo not given) the Potency was “inactive”. For `COC(=O)[C@]12CCCCC=C1N(Cc1cccc3ccccc13)C(=O)[C@H](CC(=O)N1CCN(C(=O)c3ccco3)CC1)C2`, the Potency was 22.4 µM (active). In the case of `Cc1ccc(-c2ccc(/C=N\NC(=O)c3cc4c(ccc5ccccc54)o3)o2)cc1[N+](=O)[O-]`, the Potency is reported as 37.7 µM (active). `CC1=NN2C(=N)/C(=C\c3cc(C)n(-c4cccc(C)c4)c3C)C(=O)N=C2S1` was tested, and the Potency was “inactive”. In the case of `O=C(O)c1cc(N/N=C/C=C/c2ccccc2)ccc1Cl`, the Potency is reported as “inactive”. `COc1cc2nc(/C=C/c3cc(OC)c(OC)c(OC)c3)sc2cc1SC` was tested, and the Potency was “inactive”. For `C[C@H]1CN([C@@H](C)CO)S(=O)(=O)c2ccc(Br)cc2O[C@@H]1CN(C)Cc1ccccc1`, the Potency was 39.8 µM (active). With `Cc1cccc2c3nc4ccccc4nc3n(C)c12` the Potency was “inactive”. With `OCCNc1c2ccccc2nc2c(F)c(F)c(F)c(F)c12` the Potency was “inactive”. In the case of `Cc1c(C(=O)Nc2ccc(S(=O)(=O)N(C)C3CCN(C)CC3)cc2)oc2c(Cl)cccc12`, the Potency is reported as 39.8 µM (active). In the case of `COc1ccc(Cc2n[nH]c(=S)n(N)c2=O)cc1`, the Potency is reported as “inactive”. With `COc1ccc(OC)c2cc3ccccc3cc12` the Potency was 17.8 µM (active). In the case of `COc1ccc(-c2cc3ccc(O)c(CN4CCC(C)CC4)c3oc2=O)cc1OC`, the Potency is reported as “inactive”. With `COCCNC(=O)c1c(N)n(CCC2=CCCCC2)c2nc3ccccc3nc12` the Potency was “inactive”. `NNC(=O)c1cccc(Cn2cc(Br)c([N+](=O)[O-])n2)c1` was tested, and the Potency was “inactive”. With `CCCCCCn1c(=O)n2n(c1=O)[C@@H]1CN(S(=O)(=O)c3ccc(C)cc3)C[C@]1(O)[C@@H](OC(=O)NCC1CCCCC1)C2` the Potency was 31.6 µM (active). `COc1ccc(/C=N/NC(=O)c2ccncc2)cc1CN1CCOCC1` was tested, and the Potency was “inactive”. For `CN(C)c1ccc(/C=N/NC(=O)c2ccc3[nH]cnc3c2)cc1`, the Potency was “inactive”. In the case of `C/N=C1\C(=O)c2ccccc2C(O)=C1N(C(C)=O)c1ccc(Br)cc1`, the Potency is reported as 14.1 µM (active). `O=c1nc2ccc(Cl)cn2c2ccc(S(=O)(=O)N3CCOCC3)cc12` was tested, and the Potency was “inactive”. In the case of `CCC(=O)Nc1cccc(C2=NN(c3ccccc3)C(c3ccc(OC)cc3)C2)c1` (stereo not given), the Potency is reported as “inactive”. In the case of `Cc1coc2c1C(=O)C(=O)c1c-2ccc2c(C)cccc12`, the Potency is reported as 10 µM (active). With `O=C1OCCN1C(=O)[C@H]1[C@H](c2ccccc2)C(c2ccc(F)cc2)=NN1c1ccc(Br)cc1` the Potency was “inactive”. In the case of `COc1ccc([C@H]2C[C@H](O)[C@@H](n3cc(COC(=O)c4ccccc4)nn3)CN2CC2CCCCC2)cc1`, the Potency is reported as 35.5 µM (active). `Cc1ccc(/C=C2\Oc3c(ccc(O)c3CN3CCN(C)CC3)C2=O)cc1` was tested, and the Potency was “inactive”. In the case of `Cc1ccc(NC(=O)Cc2nc(-c3c[nH]c(C(=O)N4CCCC4)c3)cs2)c(C)c1`, the Potency is reported as “inactive”. With `O=C(O)c1cccc(N2C(=O)c3cc4cccc(Br)c4cc3C2=O)c1` the Potency was “inactive”. In the case of `O=C1C(Br)=Cc2cccc3cccc1c23`, the Potency is reported as “inactive”. `C#CCOCCOCCOCCNc1nc(N2CCN(C(=O)CCCCCCCCCCNC(=O)Cn3cc(C[C@@H](C)O)nn3)CC2)nc(N2CCN(C(=O)CCCCCCCCCCNC(=O)[C@@H]([C@H](C)CC)n3cc(CCCCCN)nn3)CC2)n1` was tested, and the Potency was 20 µM (active). For `CN(C)c1ccc(/C=N/NC(=O)c2cccc(N3CCCC3=O)c2)cc1`, the Potency was “inactive”. With `NC(=O)c1nsc(C(=O)N(Cc2cccnc2)C(C(=O)NC2CCCC2)c2ccc(F)cc2)c1N` (stereo not given) the Potency was “inactive”. In the case of `COc1ccc(C)cc1NC(=O)C1CCCN1S(=O)(=O)c1ccccc1F` (stereo not given), the Potency is reported as “inactive”. In the case of `COc1cccc(CNC(=O)C2CCN(c3nnc(N4CCCC4=O)s3)CC2)c1`, the Potency is reported as “inactive”. For `COc1ccc(/C=N/Nc2cc(C)nc3ccc(OC)cc23)c(OC)c1`, the Potency was “inactive”. `Fc1ccc(-c2nnc3ccc(N4CCc5ccccc5C4)nn23)cc1` was tested, and the Potency was 35.5 µM (active). For `N#CC1=C(N)Oc2cc(O)ccc2C1c1ccc(Br)s1` (stereo not given), the Potency was “inactive”. `COc1ccc(/C(C)=N/Nc2nc3ccccc3n3cnnc23)cc1OC` was tested, and the Potency was “inactive”. In the case of `COc1ccc(CNC(=O)C(=O)NCC2OCCN2S(=O)(=O)c2cccs2)cc1` (stereo not given), the Potency is reported as “inactive”. With `COc1ccc(OCCC(=O)NCCN2CCOCC2)cc1` the Potency was “inactive”. `O=C(c1ccco1)N1CCN(c2c(O)nc3ccc(Cl)cc3c2-c2ccccc2)CC1` was tested, and the Potency was 28.2 µM (active). With `Cc1ccc(C(=O)NCc2ccc3c(c2)OCO3)cc1N1CCCC1=O` the Potency was “inactive”. In the case of `CC1Nc2nc(N(C)C)nc(O)c2NC1C` (stereo not given), the Potency is reported as “inactive”. For `CCN1C(=O)c2cccc3c(S(=O)(=O)N4CCNCC4)ccc1c23`, the Potency was “inactive”. For `COc1ccc(-n2c(N)c(C(=O)NCC3CCCO3)c3nc4ccccc4nc32)c(OC)c1` (stereo not given), the Potency was “inactive”. For `COc1ccc(CC(N)c2csc(NC(=O)Nc3ccccc3-c3ccccc3)n2)cc1` (stereo not given), the Potency was 39.8 µM (active). With `Cc1ccc(S(=O)(=O)/N=c2\ccc(Cl)cn2C(F)F)cc1` the Potency was “inactive”. `Cc1nc(=O)c(-c2ccccc2)c(C)n1-c1ccccc1Cl` was tested, and the Potency was “inactive”. In the case of `O=C(NCCN1CCCOC1=O)C(=O)NCCN1CCCOC1=O`, the Potency is reported as “inactive”. In the case of `COc1cc(N2C(=O)C=CC2=O)ccc1N1C(=O)C=CC1=O`, the Potency is reported as 15 µM (active). In the case of `O=C(CSc1nnc(O)nc1O)N/N=C/C=C/c1ccccc1`, the Potency is reported as “inactive”. `Cc1cc(O)nc2c1c(-c1ccccc1)nn2C` was tested, and the Potency was “inactive”. With `Cc1ccccc1CNc1ccc(C(CC(N)=O)NC(=O)c2ccc(Br)cc2)cc1[N+](=O)[O-]` (stereo not given) the Potency was 39.8 µM (active). For `CC(C)C[C@@H](CN1CCC[C@H]1CN1C(=O)C(=O)NC[C@@H]1Cc1ccccc1)N1C[C@H](Cc2ccccc2)N(CC2CCCCC2)C(=O)C1=O`, the Potency was 35.5 µM (active). With `CCOc1ccc(CN(C)C(=O)CCl)cc1` the Potency was 12.6 µM (active). For `O=C(CCCc1c[nH]c2ccccc12)Nc1ccc2ccccc2c1`, the Potency was “inactive”. With `CS(=O)(=O)c1ccc(C(=O)OCC(=O)NC(=O)C2CCCCC2)cc1[N+](=O)[O-]` the Potency was 35.5 µM (active).
